The list is not random: actives were taken first. Their share in the collection is about 4.2%.
esBAF inh = inhibitors of esBAF chromatin remodeling in mouse ES cells. Bmi1-luciferase knock-in reporter, 24 h; 100% = twice the neutral-well signal. reporter increase, % at 12.5 µM. actives 2% (n = 350,000); in the data active = activation above about 40%;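 also: a rise in the Bmi1 reporter signal indicates esBAF inhibition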
hgDAF12 agonist = hgDAF-12 agonism, primary luciferase screen; actives 1.8% (n = 370,000); AID 687014; activation, % at 6.8 µM; HEK293 GAL4-hgDAF12 UAS-luciferase reporter, agonist luminescence; normalized to butyrate control;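 active = activation above a cutoff set at the mean of all screened compounds plus 3 SD, cut at about 10% in these data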
DAX1 StAR inh = DAX1 (NR0B1) inhibition, primary screen; actives 1.1% (n = 370,000); HEK293T StAR-luciferase reporter, SF-1/DAX-1 repression relief; inhibition, % at 6.8 µM; AID 652010;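 active = inhibition above the mean over all tested compounds plus 3 SD, cut at about 3.6% in these data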;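 also: higher inhibition means more luminescence from relief of DAX-1 repression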
Wnt act = activates Wnt/beta-catenin signaling in a reporter cell assay. activator, plate reader. activation, % at 9.35 µM. actives 1.2% (n = 300,000); in the data active = activation above about 30%, passing the limit was not always enough
hcDAF12 agonist = activators of H. contortus DAF-12 nuclear receptor; activation, % at 6.8 µM; actives 1.4% (n = 370,000); HEK293 hcDAF-12 lit1-tk-luc reporter, luminescence; 0% DMSO, 100% Δ7-dafachronic acid;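 active = activation above the mean of all tested compounds plus 3 SD, cut at about 5.5% in these data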
ssDAF12 agonist = S. stercoralis DAF-12 activation, primary screen; HEK293 ssDAF-12/GRIP1 lit1-tk-luc reporter, luminescence; % of 3 µM dafachronic acid response; activation, % at 6.8 µM; actives 1% (n = 370,000); AID 652126;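 active = activation above the mean over all tested compounds plus 3 SD, cut at about 0.9% in these data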
Hits are given with their value.

Screening CC(C)S(=O)(=O)c1csc(C(=O)Nc2ccc(F)cc2)c1N returned esBAF inh inactive, hgDAF12 agonist inactive, DAX1 StAR inh inactive, Wnt act inconclusive, hcDAF12 agonist inactive and ssDAF12 agonist 1.3.
CC1(c2ccc(OC(F)F)cc2)NC(=O)N(CC(=O)Nc2ccccc2)C1=O (stereo unspecified) was read as esBAF inh inactive, hgDAF12 agonist inactive, DAX1 StAR inh inactive, Wnt act inactive, hcDAF12 agonist inactive and ssDAF12 agonist inactive.
Screening CSc1nnc(NC(=O)c2ccc(S(=O)(=O)N(C)C)cc2)s1 returned hgDAF12 agonist inactive, DAX1 StAR inh inactive, Wnt act 40, hcDAF12 agonist inactive and ssDAF12 agonist inactive.
For O=C1N/C(=C/c2ccc(Br)cc2)C(O)=C1C=NCc1ccccc1 the results were hgDAF12 agonist inactive, DAX1 StAR inh inactive, Wnt act inactive, hcDAF12 agonist 5.6 and ssDAF12 agonist inactive.
COc1ccc(/C=C/C(=O)NC(=S)Nc2cc([N+](=O)[O-])ccc2O)cc1OC was read as hgDAF12 agonist inactive, DAX1 StAR inh inactive, Wnt act inactive, hcDAF12 agonist inactive and ssDAF12 agonist inactive.
Screening O=C(Nc1ccccc1N1CCCC1)c1ccc(N2CCCC2=O)cc1 returned esBAF inh inactive, hgDAF12 agonist inactive, DAX1 StAR inh inactive, Wnt act inactive, hcDAF12 agonist inactive and ssDAF12 agonist inactive.
Screening CN(C)CCCNc1ncnc2c1c(-c1ccccc1)cn2-c1ccccc1 returned esBAF inh inactive, hgDAF12 agonist inactive, DAX1 StAR inh inactive, Wnt act inactive, hcDAF12 agonist inactive and ssDAF12 agonist inactive.
For N#CC1=C(N)n2c(s/c(=C\c3ccco3)c2=O)=C(C#N)C1c1ccco1 (stereo unspecified) the results were esBAF inh inactive, hgDAF12 agonist inactive, DAX1 StAR inh inactive, Wnt act inactive, hcDAF12 agonist inactive and ssDAF12 agonist 1.6.
For CCCn1c(CNc2ccc(Br)cc2)nc2ccccc21 the results were esBAF inh 48.2, hgDAF12 agonist inactive, DAX1 StAR inh inactive, Wnt act inactive, hcDAF12 agonist inactive and ssDAF12 agonist inactive.
For O=C(O)c1ccccc1NS(=O)(=O)c1ccc(NN=Cc2cccc(Cl)c2)c([N+](=O)[O-])c1 the results were hgDAF12 agonist inactive, DAX1 StAR inh inactive, Wnt act inactive, hcDAF12 agonist inactive and ssDAF12 agonist inactive.
Cc1c(Cl)cccc1NC(=O)c1cc(-c2ccccc2O)n[nH]1 was read as esBAF inh 49.0, hgDAF12 agonist inactive, DAX1 StAR inh inactive, Wnt act inactive, hcDAF12 agonist inactive and ssDAF12 agonist inactive.
Oc1ccc(/C=N/Nc2ccc(C(F)(F)F)cn2)cc1 was read as hgDAF12 agonist inactive, DAX1 StAR inh 4.4, Wnt act inactive, hcDAF12 agonist inactive and ssDAF12 agonist inactive.
Screening Cc1nn(C)cc1NC(=O)C[C@@H]1CC[C@@H]2[C@@H](COc3ccc(NC(=O)NC(C)C)cc3C(=O)N2C)O1 returned esBAF inh inactive.
For Cc1ccsc1C(=O)Nc1ccc(OCc2ccccc2)cc1 the results were esBAF inh 54, hgDAF12 agonist inactive, DAX1 StAR inh inactive, Wnt act inactive, hcDAF12 agonist inactive and ssDAF12 agonist inactive.
Screening O=C(c1ccco1)N1CCN(c2nc3ccsc3c(=O)s2)CC1 returned esBAF inh inactive, hgDAF12 agonist inactive, DAX1 StAR inh inactive, Wnt act inactive, hcDAF12 agonist inactive and ssDAF12 agonist inactive.
For Cc1cc(C)n2c(Nc3ccc4c(c3)OCCO4)c(-c3ccc(F)cc3)nc2n1 the results were hgDAF12 agonist inactive, DAX1 StAR inh 4.3, Wnt act inactive, hcDAF12 agonist inactive and ssDAF12 agonist inactive.
For O=C(CSc1nc2nc(-c3cccs3)cc(C(F)(F)F)c2c(=O)[nH]1)C(F)(F)F the results were esBAF inh inactive, hgDAF12 agonist 13, DAX1 StAR inh inactive, Wnt act inactive, hcDAF12 agonist inactive and ssDAF12 agonist inactive.
Screening O=C(NCCCN1CCCC1=O)c1cc(-c2ccc3c(c2)OCO3)nc2ccccc12 returned esBAF inh inactive, hgDAF12 agonist inactive, DAX1 StAR inh inactive, Wnt act inactive, hcDAF12 agonist inactive and ssDAF12 agonist 1.0.
For S=C(NCCC1=CCCCC1)Nc1ccc(Cl)cc1 the results were esBAF inh 64.4, hgDAF12 agonist inactive, DAX1 StAR inh inactive, Wnt act inactive, hcDAF12 agonist inactive and ssDAF12 agonist inactive.
`CCCN1[C@H](C(=O)NC2CCC2)[C@@H](CO)[C@@H]2Cn3c(ccc(-c4cccnc4)c3=O)[C@@H]21` gave esBAF inh inactive.
O=C(CNC(=O)c1cccs1)OCC(=O)c1ccc(Br)cc1 was read as hgDAF12 agonist inactive, DAX1 StAR inh inactive, Wnt act inactive, hcDAF12 agonist inactive and ssDAF12 agonist inactive.
`CCc1ccc(S(=O)(=O)c2n[nH]n3c2nc(=O)c2ccccc23)cc1` gave esBAF inh inactive, hgDAF12 agonist inactive, DAX1 StAR inh inactive, Wnt act inactive, hcDAF12 agonist inactive and ssDAF12 agonist inactive.
`COc1ccc2c(c1)Cc1sc(NC(=O)c3ccco3)nc1-2` gave esBAF inh 46, hgDAF12 agonist inactive, DAX1 StAR inh inactive, hcDAF12 agonist inactive and ssDAF12 agonist inactive.
For Nc1nc(SCC(=O)N2CCCC2)[nH]c(=O)c1NC(=O)c1ccco1 the results were esBAF inh inactive, hgDAF12 agonist inactive, DAX1 StAR inh inactive, Wnt act inactive, hcDAF12 agonist inactive and ssDAF12 agonist 2.3.
C[C@H](CO)N1C[C@H](C)[C@@H](CN(C)C(=O)Nc2ccc3c(c2)OCO3)Oc2cc(C3=CCCCC3)ccc2S1(=O)=O was read as esBAF inh inactive.
Screening COc1ccccc1NC(=O)N1C[C@H](O)COC[C@@H]2O[C@H](CC(=O)NCCc3ccccc3)CC[C@H]21 returned esBAF inh inactive.
O=C(NCCNC(=O)c1ccc(Br)o1)c1ccc(Br)o1 was read as esBAF inh inactive, hgDAF12 agonist inactive, DAX1 StAR inh inactive, hcDAF12 agonist inactive and ssDAF12 agonist inactive.
CO[C@H]1CN(C)C(=O)c2cc(NC(=O)C3CCC3)ccc2OC[C@@H](C)N(C(=O)CN(C)C)C[C@@H]1C was read as esBAF inh inactive.
`CCc1ccc2nc(N)sc2c1` gave hgDAF12 agonist 11, DAX1 StAR inh inactive, Wnt act inactive, hcDAF12 agonist inactive and ssDAF12 agonist inactive.
Screening Cc1ccc(NC(=O)c2ccc(OCC3CCCO3)cc2)c(C)c1 (stereo unspecified) returned hgDAF12 agonist inactive, DAX1 StAR inh inactive, hcDAF12 agonist inactive and ssDAF12 agonist inactive.
For Cc1cccc(NC(=S)NNc2cccc(Cl)c2)c1 the results were esBAF inh inactive, hgDAF12 agonist inactive, DAX1 StAR inh inactive, Wnt act inactive, hcDAF12 agonist inactive and ssDAF12 agonist 1.0.
For Cc1cccc(C)c1NC(=O)C(c1ccccc1)N1CCN(C)CC1 (stereo unspecified) the results were hgDAF12 agonist inactive, DAX1 StAR inh 4.4, Wnt act inactive, hcDAF12 agonist inactive and ssDAF12 agonist inactive.
Screening O=C(Nc1ccc(Br)cc1)c1cnc[nH]1 returned esBAF inh inactive, hgDAF12 agonist 11, DAX1 StAR inh inactive, Wnt act inactive, hcDAF12 agonist 6.5 and ssDAF12 agonist inactive.
